± gives the standard deviation of the averaged measurements. Over roughly 33,000 sequences, “E-score (dimensionless, -0.5 to 0.5)” has its median near -0.049; the highest 2% begin near 0.37. Many of the other results were omitted from the sample, so the highest values are more common in it than they were.
These sequences were tested on T1, PmTbr T-box DNA-binding domain (GST fusion) (assay: PBM E-score of 8-mer (E-score (dimensionless, -0.5 to 0.5)); Tbr is Tbrain of the sea star Patiria miniata (Pm) or the sea urchin Strongylocentrotus purpuratus (Sp); higher = stronger binding preference). Settings: the construct has about 5 more residues each side.
T1 sequence: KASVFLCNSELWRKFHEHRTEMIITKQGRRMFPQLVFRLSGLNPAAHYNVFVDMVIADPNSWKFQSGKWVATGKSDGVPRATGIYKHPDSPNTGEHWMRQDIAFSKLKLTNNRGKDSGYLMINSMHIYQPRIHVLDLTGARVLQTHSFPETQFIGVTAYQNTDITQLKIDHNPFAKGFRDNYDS
Protocol: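 Universal protein-binding microarray (Agilent AMADID 016060, 60-bp probes with a 35-bp variable region) incubated with 200 nM GST-fused Patiria miniata Tbr T-box DNA-binding domain (residues 272-466) in PBS pH 7.5. Scored for every ungapped 8-mer (given with its reverse complement) by the Universal PBM Analysis Suite as E-score (modified Wilcoxon-Mann-Whitney enrichment, range -0.5 to 0.5; >0.45 counts as bound) and Z-score of median probe intensity. Two replicate arrays (datasets 1 and 2).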
In the case of ATTTCACA, the “PBM E-score of 8-mer” value is reported as 0.426 ± 0.013.
GCACCTCC was tested, and the “PBM E-score of 8-mer” value was 0.4324 ± 0.002.
In the case of AGGTGAAA, the “PBM E-score of 8-mer” value is reported as 0.347 ± 0.022.
In the case of GGTGTTTA, the “PBM E-score of 8-mer” value is reported as 0.399 ± 0.015.
With CTGGGCCA the “PBM E-score of 8-mer” value was -0.217 ± 0.042.
For AGGTGAGA, the “PBM E-score of 8-mer” value was 0.486 ± 0.0024.
AAGCGCCG was tested, and the “PBM E-score of 8-mer” value was -0.0564 ± 0.022.
ACGCTAAT was tested, and the “PBM E-score of 8-mer” value was 0.114 ± 0.018.
In the case of ACATATCC, the “PBM E-score of 8-mer” value is reported as -0.0724 ± 0.065.
In the case of AAAACATT, the “PBM E-score of 8-mer” value is reported as -0.0945 ± 0.013.
ACTCACCA was tested, and the “PBM E-score of 8-mer” value was -0.0425 ± 0.12.
CTCTTTTA was tested, and the “PBM E-score of 8-mer” value was 0.105 ± 0.092.
In the case of GCAGGTCA, the “PBM E-score of 8-mer” value is reported as 0.103 ± 0.027.
For ACGACACG, the “PBM E-score of 8-mer” value was 0.225 ± 0.062.
For AGGAGGTG, the “PBM E-score of 8-mer” value was 0.428 ± 0.0078.
For CCAACACA, the “PBM E-score of 8-mer” value was 0.241 ± 0.023.
For AGGTGGCC, the “PBM E-score of 8-mer” value was 0.0319 ± 0.077.
ACAAGTGG was tested, and the “PBM E-score of 8-mer” value was 0.375 ± 0.017.
With AACCTAAG the “PBM E-score of 8-mer” value was -0.12 ± 0.084.
For TCCGCACA, the “PBM E-score of 8-mer” value was 0.104 ± 0.058.
With AAGTGTGG the “PBM E-score of 8-mer” value was 0.3837 ± 0.00044.
CCTAACAA was tested, and the “PBM E-score of 8-mer” value was 0.184 ± 0.055.
For CGACACCC, the “PBM E-score of 8-mer” value was 0.439 ± 0.022.
CCGAGGGA was tested, and the “PBM E-score of 8-mer” value was -0.236 ± 0.0027.
In the case of CTCGCACC, the “PBM E-score of 8-mer” value is reported as 0.4721 ± 0.0042.
For CAAAGGTC, the “PBM E-score of 8-mer” value was -0.13 ± 0.039.
In the case of AACCTCAA, the “PBM E-score of 8-mer” value is reported as -0.113 ± 0.028.
ACGATGTG was tested, and the “PBM E-score of 8-mer” value was 0.25 ± 0.067.
With TCGACACA the “PBM E-score of 8-mer” value was 0.319 ± 0.016.
With AAGGTGTG the “PBM E-score of 8-mer” value was 0.4811 ± 0.0016.
For CCATTAAA, the “PBM E-score of 8-mer” value was -0.239 ± 0.0035.
CGGTGTCC was tested, and the “PBM E-score of 8-mer” value was -0.00395 ± 0.072.
With AGTATTGG the “PBM E-score of 8-mer” value was -0.0858 ± 0.022.
For ACCAACGA, the “PBM E-score of 8-mer” value was 0.0332 ± 0.14.
For CGTCTTCA, the “PBM E-score of 8-mer” value was -0.00878 ± 0.0017.
With ATTCACGA the “PBM E-score of 8-mer” value was 0.29 ± 0.0094.
For AACGTGCG, the “PBM E-score of 8-mer” value was 0.345 ± 0.029.
With CCACGTAC the “PBM E-score of 8-mer” value was 0.0376 ± 0.016.
TCACAACA was tested, and the “PBM E-score of 8-mer” value was 0.384 ± 0.00069.
In the case of TAGGTTAA, the “PBM E-score of 8-mer” value is reported as -0.216 ± 0.0052.
In the case of ACTGCGAA, the “PBM E-score of 8-mer” value is reported as 0.315 ± 0.012.
AGGCGCGG was tested, and the “PBM E-score of 8-mer” value was 0.242 ± 0.019.
With AGGGTGCG the “PBM E-score of 8-mer” value was 0.356 ± 0.052.
GGCGACAA was tested, and the “PBM E-score of 8-mer” value was 0.3812 ± 0.0024.
In the case of GACCTCCC, the “PBM E-score of 8-mer” value is reported as -0.178 ± 0.0044.
With CCTGACAG the “PBM E-score of 8-mer” value was 0.218 ± 0.036.
With AGGTACCA the “PBM E-score of 8-mer” value was -0.0398 ± 0.018.
In the case of ACACACCG, the “PBM E-score of 8-mer” value is reported as 0.125 ± 0.027.
ACAGTAAC was tested, and the “PBM E-score of 8-mer” value was 0.186 ± 0.054.
In the case of ACGGGCGC, the “PBM E-score of 8-mer” value is reported as 0.0455 ± 0.05.
In the case of ACTCGAAC, the “PBM E-score of 8-mer” value is reported as -0.0874 ± 0.031.
In the case of CCGTGAAA, the “PBM E-score of 8-mer” value is reported as 0.222 ± 0.019.
In the case of CATGCAGC, the “PBM E-score of 8-mer” value is reported as -0.0211 ± 0.03.
With AGAAGGTC the “PBM E-score of 8-mer” value was -0.315 ± 0.034.
For TCGCTAAA, the “PBM E-score of 8-mer” value was 0.163 ± 0.043.
For GGTGATAC, the “PBM E-score of 8-mer” value was 0.364 ± 0.025.
For ACTCGCAG, the “PBM E-score of 8-mer” value was 0.0856 ± 0.036.
AAATGGGC was tested, and the “PBM E-score of 8-mer” value was 0.0759 ± 0.0097.
In the case of TAGAACGA, the “PBM E-score of 8-mer” value is reported as -0.136 ± 0.028.
AGGGTGAT was tested, and the “PBM E-score of 8-mer” value was 0.197 ± 0.018.
For GAGTGCGA, the “PBM E-score of 8-mer” value was 0.4088 ± 0.00055.
In the case of AGGTGTAA, the “PBM E-score of 8-mer” value is reported as 0.47639 ± 0.00041.
With CAATGTCG the “PBM E-score of 8-mer” value was 0.119 ± 0.014.
In the case of AGTGTCAA, the “PBM E-score of 8-mer” value is reported as 0.447 ± 0.0063.
With ATTATTCG the “PBM E-score of 8-mer” value was -0.0471 ± 0.044.
In the case of CCGGTTAC, the “PBM E-score of 8-mer” value is reported as -0.0412 ± 0.0065.
ACGCAGCT was tested, and the “PBM E-score of 8-mer” value was 0.109 ± 0.075.
In the case of GTACAGTA, the “PBM E-score of 8-mer” value is reported as 0.0854 ± 0.013.
For GCTCTATA, the “PBM E-score of 8-mer” value was -0.25 ± 0.048.
In the case of GGTGAAAA, the “PBM E-score of 8-mer” value is reported as 0.2007 ± 0.0014.
GACTGAGA was tested, and the “PBM E-score of 8-mer” value was -0.181 ± 0.085.
CACCTTCA was tested, and the “PBM E-score of 8-mer” value was 0.436 ± 0.0071.
TTGTGAAA was tested, and the “PBM E-score of 8-mer” value was 0.344 ± 0.027.
In the case of ACTGAACG, the “PBM E-score of 8-mer” value is reported as -0.315 ± 0.091.
For CAGACAGC, the “PBM E-score of 8-mer” value was 0.0475 ± 0.042.
For ACAGGGCG, the “PBM E-score of 8-mer” value was 0.0776 ± 0.037.
In the case of ATCAAGCC, the “PBM E-score of 8-mer” value is reported as -0.0171 ± 0.049.
With ATTAGGTG the “PBM E-score of 8-mer” value was 0.374 ± 0.0089.
In the case of CTCAAGAG, the “PBM E-score of 8-mer” value is reported as 0.00045 ± 0.0019.
For AGCGAAAA, the “PBM E-score of 8-mer” value was 0.0819 ± 0.093.
CCGCTAAC was tested, and the “PBM E-score of 8-mer” value was 0.169 ± 0.038.
With AGGTGCCA the “PBM E-score of 8-mer” value was 0.4761 ± 0.0036.
With AATCTCAT the “PBM E-score of 8-mer” value was -0.0261 ± 0.042.
For AATGTCGG, the “PBM E-score of 8-mer” value was -0.0392 ± 0.026.
In the case of CTGAGAAA, the “PBM E-score of 8-mer” value is reported as 0.00608 ± 0.019.
For ATCTCTCA, the “PBM E-score of 8-mer” value was 0.226 ± 0.023.

— the supplement of paper PMC4166925
